One test is described as follows: sensitizers of A549 cells to miR-34 induction, primary screen, imaging, A549 dox-inducible miR-34, nuclei and caspase counts (AID 1347080). Also: test concentration not given here. The settings on record: A549 miR-34 inducible, Hoechst nuclei count, 48 h; measured here: total cells with miR-34 induction; stronger effect = lower value.
Turning to `CCNc1nc2c(ncn2[C@H]2C[C@H](O)[C@@H](CO)O2)c(=O)[nH]1`, the cell count worked out at 9970.

For the compound `CC(=O)O[C@H]1Cc2ccccc2N(C(N)=O)c2ccccc21`, the cell count came out at 10000.

With `COc1ccc(-c2cc3ncc(C)n3c(Nc3ncccc3C(N)=O)n2)cc1OC`, the cell count stood at 8700.

As for `COc1ccc2c(c1)CCC1C2CC[C@@]2(C)C1CC[C@@H]2NCCCCCCN1C(=O)CCC1=O` (stereo partly drawn), the cell count turned out to be 8060.

Regarding `O=C(c1ccc(Cl)cc1)N1CCN(c2ccc([N+](=O)[O-])c3ncccc23)CC1`, the cell count turned out to be 6530.

Turning to `Cc1cc(Cn2cnc3c2C[C@@H](C(=O)O)N(C(=O)C(c2ccccc2)c2ccccc2)C3)ccc1N`, the cell count turned out to be 10300.

Turning to `c1ccc2c(c1)CCC[C@H]2Nc1nc2ccccc2[nH]1`, the cell count is 7820.

Regarding `Clc1ccc(N2CCN(Cc3cc4ccccn4n3)CC2)cc1`, the cell count came out at 9670.

Consider `Cn1ncc(S(=O)(=O)Cc2ccccc2)c(Br)c1=O`, for which the cell count is 2510.

Consider `O=c1ccc2c(OCCCCc3ccccc3)c3ccoc3cc2o1`, for which the cell count came out at 8160.

Consider `O=c1cc(-c2ccccc2F)[nH]c2cc3c(cc12)OCO3`, for which the cell count stood at 1710.

Take `O=C(CCCCCN1CCN(c2ccccc2-c2ccccc2)CC1)NC1CCCc2ccccc21` (stereo not drawn): the cell count was found to be 6130.

In the case of `COc1cc(C(O)CO)ccc1O` (stereo not drawn), the cell count was 9940.

`Brc1c(Br)c(Br)c2[nH]cnc2c1Br`: the cell count stood at 3750.

`OCC1O[C@H]([S-])[C@@H](O)C(O)[C@@H]1O.[Au+]` (stereo partly drawn): the cell count was determined as 6430.

With `Clc1nccc2c1ccc1ccccc12`, the cell count came to 8620.

With `CN(C)CCCc1cc(C(=O)Nc2ccc(-c3ccncc3)cc2)ccc1O`, the cell count was 7450.

For the compound `N[C@H](CCCP(=O)(O)O)C(=O)O`, the cell count was found to be 9420.

With `Oc1ccc(/C=C/c2ccc(/C=C/c3ccc(O)cc3)c(Br)c2)cc1`, the cell count amounted to 3040.

For the compound `CC[n+]1c(/C=C/C=C2/N(C)c3ccccc3C2(C)C)sc2ccccc21`, the cell count is 1270.

Regarding `C=C1C[C@@]23CC[C@H]4[C@@](C)(CCC[C@@]4(C)C(=O)OC4OC(CO)C(O)C(O)C4O)[C@@H]2CC[C@]1(OC1OC(CO)C(O)C(O)C1OC1OC(CO)C(O)C(O)C1O)C3` (stereo partly drawn), the cell count is 10700.

With `CCCCC#Cc1nc(NC)c2ncn([C@@H]3O[C@H](CO)C(O)[C@@H]3O)c2n1` (stereo partly drawn), the cell count worked out at 10300.

`CC(=O)/C=C1\C(=O)N(C)c2ccccc21`: the cell count turned out to be 6920.

Regarding `COc1cc(N)c(Cl)cc1C(=O)OCCN1CCCCC1`, the cell count was found to be 10600.

Regarding `CN(CC[C@@H](Oc1ccc(C(F)(F)F)cc1)c1ccccc1)CC(=O)O`, the cell count is 10800.

Regarding `O=c1[nH]c(=S)[nH]c(-c2ccccc2)c1Cc1c(O)ccc2ccccc12`, the cell count is 8710.

`Nc1nc2c(ncn2[C@@H]2O[C@H](CO)[C@@H](O)[C@@H]2O)c(=O)[nH]1`: the cell count is 8710.

Take `COc1ccc(/C=C2\COc3ccc(C)cc3C2=O)cc1O`: the cell count is 3090.

In the case of `Cc1cc2c(cc1Cl)N(C(=O)Nc1ccc(Oc3cccnc3C)nc1)CC2`, the cell count was 4820.

In the case of `CN1Cc2sccc2C(c2ccc(O)c(O)c2)C1` (stereo not drawn), the cell count came out at 10300.

Consider `Nc1ccc(-c2ccc3ccccc3n2)cc1`, for which the cell count is 7600.

`CC(C)c1cccc(C(C)C)c1N1C(=O)c2ccc(O)cc2C1=O`: the cell count was 1810.

For the compound `C=C1C[C@@]23CC[C@H]4[C@@](C)(CCC[C@@]4(C)C(=O)O)[C@@H]2CC[C@]1(O)C3`, the cell count was determined as 9720.

On to `O=C1/C(=C/c2ccsc2)CC/C1=C\c1cccs1`, for which the cell count turned out to be 9920.

For the compound `Nc1nc(OCC2CCCCC2)c2[nH]cnc2n1`, the cell count was found to be 7330.

Consider `CCCC(CCC)C(=O)OC1CC2CCC(C1)[N+]2(C)C` (stereo not drawn), for which the cell count turned out to be 9840.

Consider `CSc1ccccc1N1CCN(CCCCCC(=O)NC2CCCc3ccccc32)CC1` (stereo not drawn), for which the cell count came to 7020.

For `Cc1cc2c(cc1Cl)N(C(=O)Nc1ccnc3ccccc13)CC2`, the cell count was 10500.

Regarding `NC[C@@H]1O[C@H](c2ccccc2)Cc2c1ccc(O)c2O`, the cell count is 9490.

Staying with this test, now noted: A549 miR-34 inducible, Hoechst nuclei count, 48 h; measured here: total cells without miR-34 induction.
For `CCNc1nc2c(ncn2[C@H]2C[C@H](O)[C@@H](CO)O2)c(=O)[nH]1`, the cell count turned out to be 10300.

For `CC(=O)O[C@H]1Cc2ccccc2N(C(N)=O)c2ccccc21`, the cell count was determined as 10500.

Regarding `COc1ccc(-c2cc3ncc(C)n3c(Nc3ncccc3C(N)=O)n2)cc1OC`, the cell count was determined as 9220.

For `COc1ccc2c(c1)CCC1C2CC[C@@]2(C)C1CC[C@@H]2NCCCCCCN1C(=O)CCC1=O` (stereo partly drawn), the cell count is 7440.

In the case of `O=C(c1ccc(Cl)cc1)N1CCN(c2ccc([N+](=O)[O-])c3ncccc23)CC1`, the cell count worked out at 7170.

In the case of `Cc1cc(Cn2cnc3c2C[C@@H](C(=O)O)N(C(=O)C(c2ccccc2)c2ccccc2)C3)ccc1N`, the cell count was found to be 10200.

On to `c1ccc2c(c1)CCC[C@H]2Nc1nc2ccccc2[nH]1`, for which the cell count stood at 7150.

With `Clc1ccc(N2CCN(Cc3cc4ccccn4n3)CC2)cc1`, the cell count was 9570.

Turning to `Cn1ncc(S(=O)(=O)Cc2ccccc2)c(Br)c1=O`, the cell count amounted to 2200.

Turning to `O=c1ccc2c(OCCCCc3ccccc3)c3ccoc3cc2o1`, the cell count was 7580.

As to `O=c1cc(-c2ccccc2F)[nH]c2cc3c(cc12)OCO3`, the cell count is 1540.

In the case of `O=C(CCCCCN1CCN(c2ccccc2-c2ccccc2)CC1)NC1CCCc2ccccc21` (stereo not drawn), the cell count turned out to be 5250.

On to `COc1cc(C(O)CO)ccc1O` (stereo not drawn), for which the cell count was 10000.

As for `Brc1c(Br)c(Br)c2[nH]cnc2c1Br`, the cell count came out at 3380.

As to `OCC1O[C@H]([S-])[C@@H](O)C(O)[C@@H]1O.[Au+]` (stereo partly drawn), the cell count was found to be 7180.

Regarding `Clc1nccc2c1ccc1ccccc12`, the cell count came out at 5870.

Take `CN(C)CCCc1cc(C(=O)Nc2ccc(-c3ccncc3)cc2)ccc1O`: the cell count turned out to be 7450.

On to `N[C@H](CCCP(=O)(O)O)C(=O)O`, for which the cell count stood at 10400.

With `Oc1ccc(/C=C/c2ccc(/C=C/c3ccc(O)cc3)c(Br)c2)cc1`, the cell count was determined as 2280.

For `CC[n+]1c(/C=C/C=C2/N(C)c3ccccc3C2(C)C)sc2ccccc21`, the cell count turned out to be 1080.

On to `C=C1C[C@@]23CC[C@H]4[C@@](C)(CCC[C@@]4(C)C(=O)OC4OC(CO)C(O)C(O)C4O)[C@@H]2CC[C@]1(OC1OC(CO)C(O)C(O)C1OC1OC(CO)C(O)C(O)C1O)C3` (stereo partly drawn), for which the cell count was 10100.

Take `CCCCC#Cc1nc(NC)c2ncn([C@@H]3O[C@H](CO)C(O)[C@@H]3O)c2n1` (stereo partly drawn): the cell count was 10100.

Take `CC(=O)/C=C1\C(=O)N(C)c2ccccc21`: the cell count came to 7060.

Turning to `COc1cc(N)c(Cl)cc1C(=O)OCCN1CCCCC1`, the cell count stood at 9550.

For the compound `CN(CC[C@@H](Oc1ccc(C(F)(F)F)cc1)c1ccccc1)CC(=O)O`, the cell count was 10300.

For `O=c1[nH]c(=S)[nH]c(-c2ccccc2)c1Cc1c(O)ccc2ccccc12`, the cell count turned out to be 9210.

Consider `Nc1nc2c(ncn2[C@@H]2O[C@H](CO)[C@@H](O)[C@@H]2O)c(=O)[nH]1`, for which the cell count was determined as 9330.

`COc1ccc(/C=C2\COc3ccc(C)cc3C2=O)cc1O`: the cell count came out at 2660.

As to `Cc1cc2c(cc1Cl)N(C(=O)Nc1ccc(Oc3cccnc3C)nc1)CC2`, the cell count came out at 5180.

In the case of `CN1Cc2sccc2C(c2ccc(O)c(O)c2)C1` (stereo not drawn), the cell count was determined as 9720.

As to `Nc1ccc(-c2ccc3ccccc3n2)cc1`, the cell count was found to be 6930.

Consider `CC(C)c1cccc(C(C)C)c1N1C(=O)c2ccc(O)cc2C1=O`, for which the cell count was determined as 1300.

Take `C=C1C[C@@]23CC[C@H]4[C@@](C)(CCC[C@@]4(C)C(=O)O)[C@@H]2CC[C@]1(O)C3`: the cell count came to 10400.

In the case of `O=C1/C(=C/c2ccsc2)CC/C1=C\c1cccs1`, the cell count stood at 10000.

As for `Nc1nc(OCC2CCCCC2)c2[nH]cnc2n1`, the cell count came to 4990.

For the compound `CCCC(CCC)C(=O)OC1CC2CCC(C1)[N+]2(C)C` (stereo not drawn), the cell count was determined as 10300.

Regarding `CSc1ccccc1N1CCN(CCCCCC(=O)NC2CCCc3ccccc32)CC1` (stereo not drawn), the cell count amounted to 7120.

On to `Cc1cc2c(cc1Cl)N(C(=O)Nc1ccnc3ccccc13)CC2`, for which the cell count worked out at 9390.

For the compound `NC[C@@H]1O[C@H](c2ccccc2)Cc2c1ccc(O)c2O`, the cell count turned out to be 9820.

The record behind these values is PubChem BioAssay.
